Laboratory results taken from PubChem BioAssay (EPA / NIEHS).
The source made the active and inactive calls. The calls were made as follows: active = hit-call score of the fitted dose curve at least 0.9, where 1 is the maximum; inactive = score below 0.9.

read-out: Cytochrome P450 2C19 (Homo sapiens) (UniProt P33261); assay: LTEA_HepaRG_CYP2C19: Life Technologies and Expression Analysis (LTEA) Assay for CYP2C19 using HepaRG (AID 2283482); settings: mRNA level, 48 h; actives raise or lower the signal
Procedure: LTEA_HepaRG is a cell based, multiplexed-readout assay that uses HepaRG, a human liver cell line, with measurements taken at 48 hours after chemical dosing on a 96-well plate.LTEA_HepaRG_CYP2C19 is one of 102 assay component(s) measured in the LTEA HepaRG cell culture assay. It is a marker of NR mediated metabolism.Data from the assay component LTEA_HepaRG_CYP2C19 was analyzed into 1 endpoint. This assay endpoint, LTEA_HepaRG_CYP2C19, was analyzed with bidirectional fitting relative to DMSO as the negative control and baseline of activity. Using a type of inducible reporter, measures of mRNA induction for gain or loss-of-signal activity can be used to understand regulation of transcription factor activity. To generalize the intended target to other relatable targets, this assay endpoint is annotated to the cyp intended target family, where the subfamily is xenobiotic metabolism.
A total of 1060 chemcials from the ToxCast library were tested in eight-point concentration-response experiments. Cell culture and cytotoxicity assays were conducted at Thermo Fisher Scientific's Custom Services facility (Madison, WI). A single lot of human HepaRG cells (Thermo Fisher Scientific, Frederick, MD) was used for the cell culture experiments. 96-well format collagen type I coated plates of human HepaRG cells were prepared using established methods. Briefly, cryopreserved HepaRG cells were thawed, plated at a density of approximately 100,000 cells/well in HepaRG Thaw, Plate, and General Purpose media (HPRG770, Thermo Fisher Scientific), and incubated for 48 hours. 0.5% DMSO was selected as vehicle control to balance the requisite need of DMSO in HepaRG cultures to maintain differentiation (for example, baseline metabolism, proportions of hepatocytes vs. cholangiocytes), while enabling further hepatic receptor pathway activation (for example, PXR and CAR) in response to chemical exposure. 48 hours after plating, the culture medium was replaced with HepaRG Serum-Free Incudtion Media. Cells were exposed to each test chemical in duplicate and maintained in CO2 incubators for another 48 hours. Chemical plates were thawed to room temperature and 200x concentrations of treatment groups were prepared. 8-point conentration-reponse curves were made with the highest exposure at 100 uM, followed by half-log dilutions, all in 0.5% DMSO. Each test plate contained variouse controls, induction positive controls (1mM phenobarbital), cytotoxicity positive controls ([…] aflatoxin B1), vehicle controls (0.5% DMSO), and total lysis controls (0.5% DMSO). Cell morphology images were taken using an Essen IncuCyte FLR automated microscope, with six 96-well plates imaged in about 24 minutes. Images were captured and exported and JPEG files. Spent culture media was transfered to black-well plates for the LDH assay, and remaining media was sorted at -80 C for later use. Cells were treated with RLT buffer and frozen until shipped for gene expression analysis. Total RNA was isolated from the cell suspension in 75 uL of Buffer RLT (Qiagen, Germantown, MD 20874) by Quintiles/Expression Analysis (Durham, NC) using a custom isolation procedure. Total RNA from each plate well was transferred to a preamplification plate. Fluidigm's 96.96 Dynamic ArrayTM (Fluidigm, Amsterdam, the Netherlands) technology was used for gene expression analyses by quantitative reverse transcription polymerase chain reaction (qRT-PCR, performed by Quintiles/Expression Analysis, Durham, NC)89. Standard TaqManTM Assays (Applied Biosystems/ThermoFisher Scientific, Foster City, CA) were used to assess the expression of 93 genes selected based on their selectivity and sensitivity to important hepatic receptors known to be modulated by environmental chemicals; importance in human hepatocyte functionality; and hepatotoxicity. […]

Chain of Cytochrome P450 2C19 (Homo sapiens) (P33261 whole entry, looked up): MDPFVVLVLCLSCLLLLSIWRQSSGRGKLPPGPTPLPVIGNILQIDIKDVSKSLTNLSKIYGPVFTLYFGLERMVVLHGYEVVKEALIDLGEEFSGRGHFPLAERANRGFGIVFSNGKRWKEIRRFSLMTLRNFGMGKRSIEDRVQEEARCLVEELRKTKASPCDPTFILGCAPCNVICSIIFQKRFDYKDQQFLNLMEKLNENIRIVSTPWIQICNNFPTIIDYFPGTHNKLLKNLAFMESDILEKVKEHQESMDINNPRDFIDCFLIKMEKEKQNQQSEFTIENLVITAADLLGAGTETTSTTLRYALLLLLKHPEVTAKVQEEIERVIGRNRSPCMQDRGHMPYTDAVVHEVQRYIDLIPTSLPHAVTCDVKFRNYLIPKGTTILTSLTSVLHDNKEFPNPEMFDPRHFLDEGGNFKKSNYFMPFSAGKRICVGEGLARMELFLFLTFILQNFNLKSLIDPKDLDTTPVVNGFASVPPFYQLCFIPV

Structure (SMILES)	outcome	AC50
CCCCC(CC)COC(=O)c1ccc(C(=O)OCC(CC)CCCC)c(C(=O)OCC(CC)CCCC)c1 (stereo not given)	inactive	–
Nc1ccc(Cl)cc1N	–	28.6 µM (active)
OCCCl	inactive	–
CN(C)c1ccc(C(=O)c2ccc(N(C)C)cc2)cc1	inactive	–
COC(=O)Nc1nc2ccccc2[nH]1	inactive	–
CC(C)(C)OOC(=O)c1ccccc1	inactive	–
ClCCOCCCl	inactive	–
O=Cc1ccco1	inactive	–
C[C@]12C=CC3=C4CCC(=O)C=C4CC[C@H]3[C@@H]1CC[C@@H]2O	–	65.3 µM (active)
CCN(CC)N=O	inactive	–
c1ccc(N=Nc2ccccc2)cc1	inactive	–
CCCCOC(=O)c1ccccc1C(=O)OCc1ccccc1	inactive	–
[O-][Cl+]O	inactive	–
Clc1ccccc1Cl	inactive	–
CC(O)CCO (stereo not given)	inactive	–
CC(C)(C)OOC(C)(C)CCC(C)(C)OOC(C)(C)C	inactive	–
N#CC(Br)(Br)C(N)=O	inactive	–
CC(C)COC(=O)c1ccccc1C(=O)OCC(C)C	inactive	–
CN(C)[C@@H]1C(=O)C(C(N)=O)=C(O)[C@@]2(O)C(=O)C3=C(O)c4c(O)cccc4[C@@](C)(O)[C@H]3C[C@@H]12	inactive	–
Cc1ccc(N)c(N)c1	inactive	–

Structure (SMILES)	outcome	AC50
Nc1cc(Cl)cc(C(=O)O)c1Cl	inactive	–
Cc1cccc(N)c1N	inactive	–
Cc1ccc(N=C=O)cc1N=C=O	inactive	–
c1ccc(C2CO2)cc1 (stereo not given)	inactive	–
CS(=O)(=O)NC(=O)c1cc(Oc2ccc(C(F)(F)F)cc2Cl)ccc1[N+](=O)[O-]	–	1.52 µM (active)
Nc1ccc(Cc2ccc(N)cc2)cc1	–	14.5 µM (active)
CC(C)N(Cc1ccccc1)C(=O)C(C)(C)C	–	11.1 µM (active)
O=C(N[C@H](c1ccccc1)[C@@H]1CN2CCC1CC2)c1c(Cl)ccc(C(F)(F)F)c1Cl	–	75.2 µM (active)
CN(C)c1ccccc1	inactive	–
[As]#[In]	inactive	–
CC(C)(OOC(C)(C)c1ccccc1)c1ccccc1	–	30 µM (active)
C[N+](C)(C)CC1CO1 (stereo not given)	inactive	–
OCCOCCO	inactive	–
Nc1ccc(N=Nc2ccccc2)cc1	–	14.4 µM (active)
O=C(Oc1ccc(Br)cc1)N1CCN2CCC1CC2	–	15.2 µM (active)
CCN(CC)CCO	inactive	–
CCCCCCCCn1sccc1=O	–	81.8 µM (active)
c1ccc2c(c1)-c1cccc3cccc-2c13	–	9.15 µM (active)
Nc1ccc(Oc2ccc(N)cc2)cc1	inactive	–
OCCCBr	inactive	–
